Results: PubChem BioAssay AID1159580 (chemical genetic matrix, 2015)
About 2,000 (36%) of roughly 5,500 compounds were called active. Not shown: some 18% with an inconclusive outcome. Rule as the data show it: active = normalized growth mostly below about 0.91 (no sharp cut-off); inconclusive = no clear call, values can overlap the other calls; inactive = mostly above about 0.92. The list shows a part of the results.

Assay: chemical genetic growth profiling, strain panel (AID 1159580);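 also: tested at 20 µM; growth read once vehicle control cultures reached saturation at 30 °C; 1 = growth at the plate median or of vehicle wells; lower values mean less growth of the strain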
Conditions: S. cerevisiae deletion strains, growth OD
[1] = locus YAR019C, strain CDC15, hits give low values
[2] = locus YBL105C, strain PKC1, hits give low values
[3] = locus YBR135W, strain CKS1, hits give low values
[4] = locus YBR136W, strain MEC1, hits give low values
[5] = locus YBR160W, strain CDC28, hits give low values
[6] = locus YDL017W, strain CDC7, hits give low values
[7] = locus YDL028C, strain MPS1, hits give low values
[8] = locus YDL101C, strain DUN1, hits give low values
[9] = locus YDL108W, strain KIN28, hits give low values
[10] = locus YDL132W, strain cdc53, hits give low values
[11] = locus YDL214C, strain PRR2, hits give low values
[12] = locus YDR052C, strain DBF4, hits give low values
[13] = locus YDR054C, strain cdc34, hits give low values
[14] = locus YDR226W, strain ADK1, hits give low values
[15] = locus YDR477W, strain SNF1, hits give low values
[16] = locus YER123W, strain YCK3, hits give low values
[17] = locus YER133W, strain GLC7, hits give low values
[18] = locus YFL009W, strain cdc4, hits give low values
[19] = locus YFL029C, strain CAK1, hits give low values
[20] = locus YFR003C, strain YPI1, hits give low values
[21] = locus YFR019W, strain FAB1, hits give low values
[22] = locus YFR028C, strain CDC14, hits give low values
[23] = locus YGR040W, strain KSS1, hits give low values
[24] = locus YGR052W, strain FMP48, hits give low values
[25] = locus YGR092W, strain DBF2, hits give low values
[26] = locus YHR030C, strain SLT2, hits give low values
[27] = locus YHR079C, strain IRE1, hits give low values
[28] = locus YHR082C, strain KSP1, hits give low values
[29] = locus YHR205W, strain SCH9, hits give low values
[30] = locus YIL147C, strain SLN1, hits give low values
[31] = locus YJL095W, strain BCK1, hits give low values
[32] = locus YJL128C, strain PBS2, hits give low values
[33] = locus YJL157C, strain FAR1, hits give low values
[34] = locus YJR016C, strain ILV3, hits give low values
[35] = locus YJR066W, strain TOR1 (second series), hits give low values
[36] = locus YJR066W, strain TOR1, hits give low values
[37] = locus YKL048C, strain ELM1, hits give low values
[38] = locus YKL067W, strain YNK1, hits give low values
[39] = locus YKL101W, strain HSL1, hits give low values
[40] = locus YKL193C, strain SDS22, hits give low values
[41] = locus YKL203C, strain TOR2, hits give low values
[42] = locus YLR113W, strain HOG1, hits give low values
[43] = locus YLR133W, strain CKI1, hits give low values
[44] = locus YLR403W, strain SFP1, hits give low values
[45] = locus YML070W, strain DAK1, hits give low values
[46] = locus YMR001C, strain CDC5, hits give low values
[47] = locus YMR205C, strain PFK2 (second series), hits give low values
[48] = locus YMR277W, strain FCP1, hits give low values
[49] = locus YNL006W, strain LST8, hits give low values
[50] = locus YNL020C, strain ARK1, hits give low values
[51] = locus YNL161W, strain CBK1, hits give low values
[52] = locus YNL183C, strain NPR1, hits give low values
[53] = locus YNL207W, strain RIO2, hits give low values
[54] = locus YNL222W, strain SSU72, hits give low values
[55] = locus YNL307C, strain MCK1 (second series), hits give low values
[56] = locus YOL078W, strain AVO1, hits give low values
[57] = locus YOL136C, strain PFK27, hits give low values
[58] = locus YOR061W, strain CKA2, hits give low values
[59] = locus YOR119C, strain RIO1, hits give low values
[60] = locus YOR231W, strain MKK1, hits give low values
[61] = locus YOR329C, strain SCD5, hits give low values
[62] = locus YPL031C, strain PHO85, hits give low values
[63] = locus YPL153C, strain RAD53, hits give low values
[64] = locus YPL204W, strain HRR25, hits give low values
[65] = locus YPL209C, strain IPL1, hits give low values
[66] = locus YPL256C, strain CLN2, hits give low values
[67] = locus YPR025C, strain CCL1, hits give low values
[68] = locus YPR106W, strain ISR1, hits give low values
[69] = locus YPR111W, strain DBF20, hits give low values
[70] = strain NNK1, hits give low values
[71] = strain TSCII, hits give low values

Measured: normalized growth

Cc1cc(Cl)ccc1NNC(=O)c1sccc1Br
active: [26] 0.489 | [42] 0.715 | [66] 0.793
inactive: [1] 0.928 | [2] 0.925 | [3] 0.927 | [4] 0.921 | [5] 0.918 | [6] 0.928 | [7] 0.929 | [8] 0.917 | [9] 0.932 | [10] 0.918 | [11] 0.872 | [12] 0.931 | [13] 0.908 | [14] 0.922 | [15] 0.871 | [16] 0.81 | [17] 0.851 | [18] 0.925 | [19] 0.921 | [20] 0.924 | [21] 0.895 | [22] 0.924 | [23] 0.844 | [24] 0.908 | [25] 0.784 | [27] 0.862 | [28] 0.879 | [29] 0.844 | [30] 0.928 | [31] 0.714 | [32] 0.895 | [33] 0.85 | [34] 0.935 | [35] 0.862 | [36] 0.886 | [37] 0.896 | [38] 0.873 | [39] 0.872 | [40] 0.92 | [41] 0.921 | [43] 0.849 | [44] 0.838 | [45] 0.842 | [46] 0.918 | [47] 0.87 | [48] 0.921 | [49] 0.925 | [50] 0.862 | [51] 0.923 | [52] 0.851 | [53] 0.906 | [54] 0.925 | [55] 0.785 | [56] 0.916 | [57] 0.825 | [58] 0.868 | [59] 0.92 | [60] 0.824 | [61] 0.913 | [62] 0.867 | [63] 0.855 | [64] 0.838 | [65] 0.911 | [67] 0.925 | [68] 0.912 | [69] 0.919 | [70] 0.915 | [71] 0.92

Cc1ccc(NNC(=O)c2cccs2)cc1Cl
inactive: [1] 0.969 | [2] 0.969 | [3] 0.971 | [4] 0.974 | [5] 0.957 | [6] 0.979 | [7] 0.972 | [8] 0.968 | [9] 0.967 | [10] 0.975 | [11] 0.964 | [12] 0.976 | [13] 0.966 | [14] 0.96 | [15] 0.974 | [16] 0.897 | [17] 0.966 | [18] 0.976 | [19] 0.966 | [20] 0.976 | [21] 0.958 | [22] 0.964 | [23] 0.963 | [24] 1.01 | [25] 0.824 | [26] 0.943 | [27] 0.97 | [28] 1.03 | [29] 0.964 | [30] 0.98 | [31] 0.984 | [32] 0.963 | [33] 0.952 | [34] 0.975 | [35] 0.925 | [36] 1.03 | [37] 0.945 | [38] 0.953 | [39] 0.963 | [40] 0.968 | [41] 1.03 | [42] 0.876 | [43] 0.968 | [44] 0.929 | [45] 0.918 | [46] 0.979 | [47] 0.961 | [48] 0.974 | [49] 0.975 | [50] 0.963 | [51] 0.966 | [52] 0.979 | [53] 0.976 | [54] 0.961 | [55] 0.922 | [56] 0.972 | [57] 0.943 | [58] 0.894 | [59] 1.02 | [60] 0.914 | [61] 0.978 | [62] 0.964 | [63] 0.949 | [64] 0.959 | [65] 0.967 | [66] 0.948 | [67] 0.969 | [68] 0.973 | [69] 0.962 | [70] 0.991 | [71] 0.972

O=C(NNc1ccc(F)cc1F)c1sccc1Cl
active: [42] 0.858
inactive: [1] 0.974 | [2] 0.96 | [3] 0.978 | [4] 0.971 | [5] 0.971 | [6] 0.968 | [7] 0.975 | [8] 0.961 | [9] 0.977 | [10] 0.969 | [11] 0.924 | [12] 0.971 | [13] 0.957 | [14] 0.968 | [15] 0.927 | [16] 0.841 | [17] 0.952 | [18] 0.975 | [19] 0.962 | [20] 0.978 | [21] 0.916 | [22] 0.977 | [23] 0.912 | [24] 1 | [25] 0.879 | [26] 0.903 | [27] 0.96 | [28] 0.987 | [29] 0.925 | [30] 0.968 | [31] 0.939 | [32] 0.967 | [33] 0.926 | [34] 0.976 | [35] 0.86 | [36] 1.01 | [37] 0.927 | [38] 0.952 | [39] 0.913 | [40] 0.976 | [41] 0.985 | [43] 0.926 | [44] 0.917 | [45] 0.904 | [46] 0.974 | [47] 0.963 | [48] 0.984 | [49] 0.989 | [50] 0.939 | [51] 0.974 | [52] 0.956 | [53] 0.975 | [54] 0.975 | [55] 0.858 | [56] 0.968 | [57] 0.908 | [58] 0.83 | [59] 0.994 | [60] 0.914 | [61] 0.97 | [62] 0.944 | [63] 0.92 | [64] 0.914 | [65] 0.967 | [66] 0.894 | [67] 0.978 | [68] 0.957 | [69] 0.953 | [70] 0.967 | [71] 0.97
